From PubChem BioAssay (EPA / NIEHS)
Active and inactive are the calls of the source. Rule for the calls: active = hit-call score of the fitted dose curve at least 0.9, where 1 is the maximum; inactive = score below 0.9.

Test: CCTE_Mundy_HCI_Cortical_Synap_Neur_Matur_NeuriteSpotCountPerNeuron: CCTE's Synaptogenesis and Neurite Maturation Assay in rat cortical cells for Neurite Spot Count per Neuron Count, Mundy Lab (AID 2284215)
Conditions: not given
How it was run: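 Rat primary cortical cultures given AraC at DIV 5, dosed from DIV 7 to DIV 12 with media change. Fixed, stained for MAP2, synaptophysin and Hoechst; neurite-associated synaptophysin puncta per neuron quantified by high-content imaging versus DMSO.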

| Compound | outcome | AC50 |
| --- | --- | --- |
| CSC(=O)c1cccc2nnsc12 | inactive | – |
| S=C(S)NCCNC(=S)S.[Mn+2].[S-]C([S-])=NCCN=C([S-])[S-].[Zn+2] | inactive | – |
| CC(C)(c1ccc(O)cc1)c1ccc(O)cc1 | – | 50 µM (active) |
| CC1(C)C(C=C(Cl)Cl)C1C(=O)OCc1cccc(Oc2ccccc2)c1 (stereo unspecified) | – | 8.69 µM (active) |
| Cc1nn(C)c(Oc2ccccc2)c1C=NOCc1ccc(C(=O)OC(C)(C)C)cc1 | – | 0.00181 µM (active) |
| C#CCOC(=O)[C@@H](C)Oc1ccc(Oc2ncc(Cl)cc2F)cc1 | inactive | – |
| O=C(O)c1ccccc1 | inactive | – |
| S=C([S-])NCCNC(=S)[S-].[Mn+2] | inactive | – |
| CCCN(CCC)C(=O)SCC | inactive | – |
| CCN(CC)C(=O)c1cccc(C)c1 | inactive | – |

Test: TAMU_PeakParms_SingleDonor1434_Chronotropy: Texas A&M University (TAMU) 1.5-hr Human Induced Pluripotent Stem Cell (iPSC)-derived Cardiomyocytes Calcium (Ca+2) Flux Assay for Cardiotoxicity: Chronotropy (changes in peak frequency) (AID 2284217)
Conditions: actives raise or lower the signal
How it was run: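 Using fluorescent Ca2+ flux, average beats per second are measured in human iPSC-derived cardiomyocytes treated 90 min (0.5% DMSO vehicle, 0.2–100 uM). Non-beating data points are removed; activity is modeled in both directions relative to DMSO controls.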

| Compound | AC50 | outcome |
| --- | --- | --- |
| c1ccc2[nH]c(-c3cscn3)nc2c1 | 9.92 µM (active) | – |
| CC(C)(c1ccc(O)cc1)c1ccc(O)cc1 | 50 µM (active) | – |
| CC(=O)[C@H]1CC[C@H]2[C@@H]3CCC4=CC(=O)CC[C@]4(C)[C@H]3CC[C@]12C | – | inactive |
| CC1(C)C(C=C(Cl)Cl)C1C(=O)OCc1cccc(Oc2ccccc2)c1 (stereo unspecified) | – | inactive |
| COCCO | – | inactive |
| O=C(O)c1ccccc1 | – | inactive |
